The results in this text go back to PubChem BioAssay AID1578 (Sanford-Burnham Center for Chemical Genomics, 2009).

The campaign covered roughly 290,000 compounds. About 3,000 (1%) were called active. Cut-off read from the data, not from the text of the source: active = inhibition mostly above about 36% (no sharp cut-off); inactive = mostly below about 34%. The list comes from a sample in which actives are over-represented; it also holds similar structures and randomly drawn compounds.

The nature of the test: inhibition of NOD1-driven NF-kB reporter – cell-based, luminescence, uHTS, primary screen (AID 1578).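 Note: HEK-293T reporter cells stimulated with the NOD1 agonist gamma-tri-DAP.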 To be noted: NOD1-driven NF-kB luciferase reporter cells, at 4 µM, active compounds read high.
Broadly, the inhibition is the drop in the measured response relative to a control, in per cent. As to `COc1nc(Nc2ccccc2F)nc(OC)n1`, the inhibition was -28.1% (inactive).

As to `Cc1ccc(-c2nc(NCC3CCCO3)sc2C)cc1` (centres undefined), the inhibition is -53.2% (inactive).

For `CC(=O)Nc1ccc(C(=O)OCC(=O)Nc2c(F)cccc2F)cc1`, the inhibition was -4.7% (inactive).

As to `Cc1ccc2c(c1)Oc1ccc(NC(=O)CCCl)cc1C(=O)N2`, the inhibition was 0.2% (inactive).

For `Cn1c(SCC(=O)c2ccc(F)cc2)nnc1-c1ccccc1N`, the inhibition was -7.5% (inactive).

As to `Cc1nnc(NC(=O)c2cccc(S(=O)(=O)N3CCc4ccccc43)c2)s1`, the inhibition is 11.7% (inactive).

On to `O=C(c1ccc(S(=O)(=O)Cc2ccccc2Cl)c([N+](=O)[O-])c1)N1CCOCC1`, for which the inhibition is 13.5% (inactive).

On to `Cc1cc2oc(=O)cc(Cn3ncc(Cl)c(Cl)c3=O)c2cc1Cl`, for which the inhibition is 56.2% (active).

On to `CN=c1scc(-c2ccccc2F)n1/N=C/c1ccc(O)c(O)c1O`, for which the inhibition is -44.9% (inactive).

`CCOc1cc(/C=C2/COc3ccccc3C2=O)ccc1OCC(=O)N(C)C`: the inhibition was 36.8% (inactive).

`Cc1cc(C)n(C(=O)/C(C#N)=N/Nc2cc(Cl)cc(Cl)c2)n1`: the inhibition is 40.4% (active).

For `Cc1cc(C)c2c(N)c(C(=O)Nc3ncc(C)s3)sc2n1`, the inhibition is 92.5% (active).

On to `Cc1cc(C)c2c(C)nn(-c3ccccc3)c2n1`, for which the inhibition is -3.5% (inactive).

In the case of `NS(=O)(=O)c1ccc(NC(=S)NCc2ccc(Cl)cc2)cc1`, the inhibition was 4.1% (inactive).

`Cc1ccc(-c2nn(CC(=O)NCc3cc(-c4nn(C)c(=O)c5ccccc45)ccc3C)c(=O)c3ccccc23)cc1`: the inhibition was 93.8% (active).

On to `O=C(Nc1nc(-c2ccc(-c3ccccc3)cc2)cs1)c1cc([N+](=O)[O-])ccc1N1CCOCC1`, for which the inhibition was -31.8% (inactive).

With `CCCOC(=O)Cn1cnc2scc(-c3ccc(OC)cc3)c2c1=O`, the inhibition was 41.3% (inactive).

`COCCCNC(=S)Nc1ccccc1C`: the inhibition is -13.2% (inactive).

With `O=S(=O)(c1ccccc1)N1CCCc2ccccc21`, the inhibition was 8.6% (inactive).

In the case of `O=C(CN1CCN(Cc2ccccc2)CC1)Nc1ccc([N+](=O)[O-])cc1C(=O)Nc1ccccc1F`, the inhibition is -2.7% (inactive).

As to `COc1ccc(-c2cc(=O)oc3cc(OC(=O)C4CCCCC4)ccc23)cc1`, the inhibition is 87.8% (active).

On to `CC(C)Cn1c(=O)c(C(=O)Nc2cnccn2)c(O)c2ccccc21`, for which the inhibition was 0.1% (inactive).

For the compound `COc1ccccc1NC(=O)/C=C/c1ccc(OC)c(S(=O)(=O)N2CCOCC2)c1`, the inhibition was -9.3% (inactive).

Consider `COc1cc(/C=C/C(=O)c2ccc(O)cc2)ccc1OCC#N`, for which the inhibition was 29.2% (inactive).

Consider `O=C(NNC(=S)Nc1ccccc1C(F)(F)F)C1CC1`, for which the inhibition was -0.9% (inactive).

Take `Cc1cc(Cl)ccc1NC(=S)NC1CCCC1`: the inhibition is 24% (inactive).

Take `COc1ccc2cc(CCl)c(Cl)nc2c1`: the inhibition is 70.1% (active).

Take `CCN1C=C(Cc2cccs2)C2=C(C1)C(c1cccs1)C(C#N)=C(N)O2` (centres undefined): the inhibition was 30.4% (inactive).

On to `Fc1ccc(CSc2nnc3ccccn23)c(Cl)c1`, for which the inhibition is -35.7% (inactive).

Take `COc1ccc(S(=O)(=O)NC(N)=NCCc2ccc(OC)c(OC)c2)cc1C`: the inhibition is -11.6% (inactive).

Regarding `COc1cccc(-c2cc(C(F)(F)F)nc(-n3cncn3)n2)c1`, the inhibition is 97.6% (active).

Turning to `CC(=O)c1cc(C#N)c(NCc2ccccc2)nc1C`, the inhibition was -40.7% (inactive).

Turning to `CSC1=N/C(=C\c2ccccc2Cl)C(=O)N1N(C)C`, the inhibition is 0.8% (inactive).

As to `CCOC(=O)Cc1ccc(NC(=O)c2ccc([N+](=O)[O-])cc2)cc1`, the inhibition is -35.6% (inactive).

For `CCOC(=O)N1CCC(NC(=S)Nc2ccc3nc(N4CCN(C)CC4)cc(C)c3c2)CC1`, the inhibition is 3.9% (inactive).

Consider `COc1ccc(Cn2c3ccc(OC)cc3c3nc4ccccc4nc32)cc1`, for which the inhibition is -41.1% (inactive).

For `CC(C)N1CCN(Cc2nc(-c3ccccc3)cs2)CC1CCO` (centres undefined), the inhibition was -44.6% (inactive).

Regarding `CCOc1ccc(/C=N/NC(=O)c2ccc(CSc3nc4ccccc4[nH]3)cc2)cc1`, the inhibition is 66.9% (active).

In the case of `O=C(Nc1nc2ccccc2[nH]1)c1ccc(Br)o1`, the inhibition is -21.2% (inactive).

Regarding `CCn1c(=O)c(C(C)=O)c(O)c2ccccc21`, the inhibition was -17% (inactive).

Turning to `Cc1ccc(S(=O)(=O)N(C)c2ccc(OC(=O)c3ccc(=O)[nH]c3)cc2)cc1`, the inhibition was 5.9% (inactive).

On to `CC1CCc2nc3ccccc3c(C(=O)OCC(=O)N(C)C3CCS(=O)(=O)C3)c2C1` (centres undefined), for which the inhibition was -19.9% (inactive).

With `CCCCNc1nc2ccccc2n1CC(=O)Nc1ccc2c(c1)OCCO2`, the inhibition is -11.5% (inactive).

As for `CC(C)C(C)NC(=O)COC(=O)c1cc(S(=O)(=O)N(C)C)ccc1N1CCCC1` (centres undefined), the inhibition is -50.6% (inactive).

For the compound `CCOc1cc2[nH]c(=O)n(CCC(=O)NCCc3ccccc3)c(=O)c2cc1OCC`, the inhibition was -0.5% (inactive).

Regarding `CC(=O)N1CCc2cc(S(=O)(=O)Nc3ccc(C)cc3)ccc21`, the inhibition is 0% (inactive).

Turning to `CCCc1ccc(S(=O)(=O)NCC2CCCN2CC)cc1` (centres undefined), the inhibition is -7.8% (inactive).

For the compound `CN1CCN(C(=S)c2cn(Cc3ccccc3F)c3ccccc23)CC1`, the inhibition was -13.6% (inactive).

On to `CCCC(=O)C1=C(O)C(C(=O)OC)C(C)(C)CC1=Nc1ccccc1` (centres undefined), for which the inhibition was -9.6% (inactive).

With `CN1CC(=O)N(CC(=O)Nc2cc(Cl)cc(Cl)c2)C1=O`, the inhibition was -17.3% (inactive).

For the compound `O=C(CNS(=O)(=O)c1cccc2nsnc12)NCc1ccc(Cl)cc1`, the inhibition is 47.4% (active).

Regarding `Cc1ccc(CSc2nnc3ccc(-c4ccncc4)nn23)cc1`, the inhibition is -23.9% (inactive).

Regarding `O=S(=O)(C/C(=C/CO)S(=O)(=O)c1ccccc1)c1ccccc1`, the inhibition is 100% (active).

Regarding `O=C(Cn1c(=O)oc2cc(S(=O)(=O)N3CCCC3)ccc21)Nc1cccc(C(F)(F)F)c1`, the inhibition was 58% (active).

Take `COC(=O)c1c(NC(=O)COC(=O)CNC(=O)c2ccco2)sc(C)c1C`: the inhibition is -14.8% (inactive).

As to `Cc1sc(NC(=O)c2ccccc2)c(C(=O)c2ccccc2)c1C`, the inhibition was 14.5% (inactive).

On to `Nc1ccc(S(=O)(=O)c2ccc(Cl)cc2)cc1`, for which the inhibition was 4% (inactive).

Consider `Cc1nn(-c2ccccc2)nc1C(=O)NNC(=O)c1ccc(C(F)(F)F)cc1`, for which the inhibition is -5.6% (inactive).

As for `CCNc1nc(Oc2ccc(C(=O)OC)cc2)nc(N(C)C)n1`, the inhibition was -15.3% (inactive).

In the case of `CCOC(=O)C1=C(C)NC(=O)NC1c1ccc2c(c1)OCO2` (centres undefined), the inhibition was 18% (inactive).

Consider `Cc1cc(/C=c2\sc3nc4ccccc4n3c2=O)c(C)n1-c1ccc(C(=O)O)cc1`, for which the inhibition is 20.6% (inactive).

For `N#Cc1ccccc1NC(=O)COC(=O)c1ccc(F)cc1F`, the inhibition is 2.3% (inactive).

For the compound `Cc1cc(OCC(=O)N(C(C)C)C(C)C)ccc1Cl`, the inhibition is -6.4% (inactive).

As for `O=C(CSc1nn(-c2ccccc2)c(=S)s1)NC(=O)NCc1ccco1`, the inhibition is 17.4% (inactive).

`CCCOC1CCCN(C(=O)CCCn2nnnc2CN2CCOCC2)C1` (centres undefined): the inhibition is 10.3% (inactive).

As to `Cc1ccc2c(Cl)cc(Cl)c(OCC(=O)N(C(C)C)C(C)C)c2n1`, the inhibition was -3.8% (inactive).

Take `CCOC(=O)CON1C(=O)C(=O)N(OCC(=O)OCC)C2CCCCC21` (centres undefined): the inhibition is -26.3% (inactive).

As to `CCc1ccc(NC(=O)CN2CCCN(S(=O)(=O)c3ccc(F)cc3)CC2)cc1`, the inhibition was -21.6% (inactive).

Turning to `Cc1ccc(CN(C(=O)c2ccc([N+](=O)[O-])cc2)C2CCS(=O)(=O)C2)o1` (centres undefined), the inhibition is -50% (inactive).

Regarding `O=C(O)c1cc(=O)n(Cc2ccccc2)c(=O)[nH]1`, the inhibition was -11.6% (inactive).

As for `CC(C)(C)c1ccc(CN2C3=NCCCN3c3ccccc32)cc1`, the inhibition was 112% (active).

Regarding `O=C1c2ccccc2C(=O)C12OC2c1cccc2ccccc12` (centres undefined), the inhibition was -22.4% (inactive).

In the case of `COc1ccc(C(=O)NC(=S)NNC(=O)[C@H]2C[C@@H]2c2ccccc2)cc1OC`, the inhibition was -2.6% (inactive).

In the case of `CC(C)(C)c1ccc(Cn2c(=O)cnc3ccccc32)cc1`, the inhibition is 48.9% (active).

Regarding `O=[N+]([O-])c1cc(CN2CCN(c3ccccc3)CC2)c(O)c2ncccc12`, the inhibition is 31.8% (inactive).

Regarding `Cc1cc(Br)ccc1OCCCCNCCO`, the inhibition is -40.2% (inactive).

As to `CCOC(=O)C1=C(N)Oc2cc(O)ccc2C1c1ccc([N+](=O)[O-])cc1` (centres undefined), the inhibition is 67.7% (active).

As to `O=C(CSc1ccccc1)NC1=NCCS1`, the inhibition was -5.2% (inactive).

Regarding `Cc1ccc(C(=O)NC2CCc3ccccc3C2=O)cc1` (centres undefined), the inhibition was -47.4% (inactive).

Consider `COc1ccc(C(=O)NC(=S)N(C)Cc2ccccc2)cc1Br`, for which the inhibition is 45% (active).

For `CCC(C)(C)NC(=O)c1cc(S(=O)(=O)N2CCc3ccccc32)cn1C`, the inhibition was 14.8% (inactive).

Take `CC(C)=NOc1cc(NC(=O)CCl)cc([N+](=O)[O-])c1`: the inhibition is 89.5% (active).

Turning to `O=C(C#Cc1ccccc1)c1ccc([N+](=O)[O-])cc1`, the inhibition was 38.4% (inactive).

Regarding `O=C(Nc1cccc([N+](=O)[O-])c1)C12CC3CC(C1)CC(n1cnc([N+](=O)[O-])n1)(C3)C2`, the inhibition was 92.1% (active).

For the compound `O=C(c1cc2sccc2n1Cc1ccccc1)N1CCCc2ccccc21`, the inhibition is 34.8% (active).

In the case of `O=C(NCC1CCCO1)c1cc2ccccc2nc1Cl` (centres undefined), the inhibition is -20.2% (inactive).

Turning to `Cc1oncc1C(=O)N1CCCC(CO)(Cc2ccc(F)cc2F)C1` (centres undefined), the inhibition was -6.9% (inactive).

Regarding `O=C(Nn1cc(C(=O)Nc2ccccc2F)c2ccccc2c1=O)c1cnccn1`, the inhibition was 47.1% (active).

As to `CCOc1ccc(OCC)c(S(=O)(=O)NCc2cccnc2)c1`, the inhibition is -17.5% (inactive).

For `COc1cccc(/C=C/c2ccc3cccc(O)c3n2)c1`, the inhibition was 7.9% (inactive).

On to `CCOC(=O)c1c(-c2ccc(C)o2)csc1NC(=O)CN1CCOCC1`, for which the inhibition is 14.9% (inactive).

Turning to `CCOC(=O)N1CCN(C(=O)c2ccc3c(c2)N(Cc2ccc(C)cc2)CCS3)CC1`, the inhibition was 45.5% (inactive).

With `CCOC(=O)N1CCN(C(=O)c2cccc(F)c2)CC1`, the inhibition is -43.9% (inactive).

In the case of `O=C(Oc1c(Cl)cc(Cl)c2cccnc12)c1cccc([N+](=O)[O-])c1`, the inhibition was 105% (active).

`CCOc1cc(/C=C2\C(=O)ON=C2c2ccccc2)cc(Br)c1O`: the inhibition was 39.5% (active).

With `COc1ccc(CN2CCN(C(=O)CCC(=O)Nc3nnc(C4CCCCC4)s3)CC2)cc1F`, the inhibition is 26.9% (inactive).

`COc1ccc(N(CC(=O)Nc2ccc3c(c2)OCCO3)S(C)(=O)=O)c(OC)c1`: the inhibition is -7.6% (inactive).

In the case of `COc1ccc(-c2cc(=O)oc3cc(OCC(C)=O)ccc23)cc1`, the inhibition was -12.9% (inactive).

For `O=C(CC(C(=O)O)c1ccc(Cl)cc1)c1ccccc1` (centres undefined), the inhibition is -13% (inactive).
